# Bioassay records: PubChem BioAssay, National Center for Advancing Translational Sciences (NCATS)
# An excerpt weighted towards active compounds, which were near 21% of everything screened.
# Shiga toxin inh – A qHTS for Small Molecule Inhibitors of Shiga Toxin; Vero cells, Shiga toxin protein synthesis inhibition reporter; inhibition, % at 38.7 µM; 290,000 tested, 9.2% active; in the data active = inhibition mostly above about 28%, no sharp cut-off; inactive = mostly below about 43%; also: 0% is about no effect
# Pf growth 48h – Primary qHTS for delayed death inhibitors of the malarial parasite plastid, 48 hour incubation; AID 504832, 2011; Potency, µM (doses to about 28.7 µM), without a hit: at the highest dose activity change, negative = inhibition, usual class: inhibitors; 310,000 tested, 5.9% active; P. falciparum luciferase growth in erythrocytes, 48 h; also: potency is read from the fitted curve at half-maximal effect; % is scaled to controls: 0 for no effect and ±100 for the full control effect
#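 A one-generation exposure of luciferase-tagged malaria parasites in RPMI 1640/Albumax erythrocyte culture, 37 C and 5% CO2. Inhibition is inferred from decreased luminescence after adding detection reagent.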
# Pf growth 96h – Primary qHTS for delayed death inhibitors of the malarial parasite plastid, 96 hour incubation; P. falciparum luciferase reporter growth, 96 h; Potency, µM (doses to about 28.7 µM), without a hit: top-dose activity change, negative = inhibition, actives largely listed as inhibitors; 320,000 tested, 6.9% active; AID 504834, 2011; also: potency is read from the fitted curve at half-maximal effect; % is scaled to controls: 0 for no effect and ±100 for the full control effect
#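 Readout is luminescence from an integrated firefly luciferase in P. falciparum. Red cells, 2% hematocrit and 0.05% parasitemia final, were cultured with compound through two parasite generations (96 hours) at 37 C, 5% CO2.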
# SARS PLP yeast – qHTS of Yeast-based Assay for SARS-CoV PLP; S. cerevisiae expressing SARS-CoV PLpro, growth rescue; Potency, µM (series often up to 32.9 µM), inactives show at the highest dose activity, positive = growth rescue, usual class: activators; 330,000 tested, 0.19% active; AID 485353, 2010; calls by dose curve; also: potency is read from the fitted curve at half-maximal effect; 0% is about no effect; nearly all actives have a fitted effect of over 55% in size
# Cycloheximide cs – Cycloheximide Counterscreen for Small Molecule Inhibitors of Shiga Toxin; cell reporter, cycloheximide protein synthesis inhibition counterscreen; max response, %; AID 2314, 2010; 300,000 tested, 12% active; in the data active = max response mostly above about 13%, no sharp cut-off; inactive = mostly below about 14%; also: read at 38.3 µM for the half of the compounds with a filed dose; 0% is about no effect
# NS1 inh – qHTS Assay for Inhibitors of Influenza NS1 Protein Function | AID 2326, 2010 | Potency, µM (top dose mostly 46.1 µM), for the others: at the top dose activity, positive = more growth | 270,000 tested, 0.4% active; calls by dose curve; also: potency is read from the fitted curve at half-maximal effect; actives are rising curves; nearly all actives have a fitted effect of over 50% in size
#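 Growth recovery, yeast-based: influenza A NS1 expressed in S. cerevisiae causes slow growth, and suppressors are detected by OD600. The parent strain without NS1 is used as positive control.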
# Active calls of the source: *; i = inactive; ? = inconclusive; . = not tested or not shown; + = active, no number. Unless noted, calls follow the shape of the dose curve; as a rule, active = well fitted inhibition curve with a large enough effect; inconclusive = small, poorly fitted or top-dose-only effect, or another doubt; inactive = no such curve, though single readings can be large or run the other way.
SMILES,Shiga toxin inh,Pf growth 48h,Pf growth 96h,SARS PLP yeast,Cycloheximide cs,NS1 inh
Cc1ccsc1-c1ccnc(-n2cccc2)n1,52*,67%,11%,-2%,22*,?
CC1(C)N=C(N)N=C(N)N1c1ccc(OCCCOc2ccccc2)c(Cl)c1,-12,0.026µM*,0.023µM*,1%,-6,-7%
Cc1ccc2nc(NC(=O)CN3C(=O)C4CC=CCC4C3=O)sc2c1 (centres undefined),14,33%,65%,0%,14*,.
O=C(Nc1ccccc1[N+](=O)[O-])C1COc2ccccc2O1 (centres undefined),38*,133%,12µM*,-4%,27*,-8%
C=CCN1C(=O)/C(=C/c2cc(C)n(-c3ccccn3)c2C)C(=O)NC1=S,-10,-3%,29%,-4%,-3,19%
CCC(=O)Nc1nnc(-c2cccs2)s1,9,5%,35%,1%,14,-7%
O=C(NC(=S)Nc1ccccc1F)C1CCCCC1,61,-16%,?,?,57*,-9%
COC(=O)C(Cc1ccc(OC(=O)c2ccccc2C)cc1)N1Cc2ccccc2C1=O (centres undefined),+,28%,33%,-6%,33*,11%
COc1ccc(-c2csc(N3CCSCC3)n2)cc1,95*,104%,184%,-4%,56*,13%
COc1ccc(C(=O)N/N=C/c2ccc(OC)c(CN3CCc4cc(OC)c(OC)cc4C3C)c2)cc1 (centres undefined),2,9.3µM*,-34%,-2%,8,.
O=C(CCn1cccc1)Nc1cccc(F)c1,11,13%,12µM*,10%,-2,6%
CC(=O)N1c2ccc(S(=O)(=O)NCC3CCC(C(=O)N4CCCCC4)CC3)cc2CC1C (centres undefined),21,-14%,2%,2%,-4,-8%
O=C(N/N=C/c1ccccc1O)C1CC(=O)N(c2ccc(Cl)cc2)C1 (centres undefined),-1,12µM*,77%,3%,-2,3%
Cc1cccc(C(C)Nc2ccc([N+](=O)[O-])cn2)c1 (centres undefined),1,?,?,-20%,4,-23%
CN(C)c1cccc(C(=O)NNC(=O)C23CC4CC(CC(C4)C2)C3)c1,.,.,.,-8%,.,.
COC(=O)Cc1ccc(NC(=S)NCc2cccc(OC)c2)cc1,47,1%,?,-2%,2,-3%
Cc1cc(C(=O)OCC(=O)N2CCc3ccccc32)ccc1[N+](=O)[O-],.,13%,2%,-1%,.,.
O=C(Nn1c(-c2ccncc2)nc2ccccc2c1=O)c1ccc([N+](=O)[O-])cc1Cl,-6,-8%,?,-3%,-1,.
O=C(Nc1ccc(Cl)cn1)c1ccc(COCC(F)(F)C(F)F)o1,67*,44%,.,-5%,18*,-11%
O=C(NCc1ccco1)c1ccc(Cn2c(=O)c3sccc3n(Cc3cccc(F)c3)c2=O)cc1,22,.,2.6µM*,0%,26*,?
Cc1cc(=O)[nH]c(SCC(=O)NCCC2=CCCCC2)n1,-4,1%,7%,1%,-2,.
O=C(N/N=C/c1ccoc1)c1ccccc1F,90*,58%,?,4%,75*,6%
COc1cc(NC(=O)c2cc3ccccc3o2)c(OC)cc1Cl,-14,.,?,7%,-3,-3%
Cc1sc(NC(=O)c2ccco2)c(C(c2cccnc2)N2CCN(CCO)CC2)c1C (centres undefined),-3,?,?,2%,-1,.
Nc1nnc(SCC(=O)NN2C(=O)NC3(CCCCC3)C2=O)s1,2,-1%,22%,19%,-4,4%
SMILES,Shiga toxin inh,Pf growth 48h,Pf growth 96h,SARS PLP yeast,Cycloheximide cs,NS1 inh
Cc1cc(C)c(NC(=O)Cn2c([N+](=O)[O-])cnc2C)c(C)c1,16,13%,56%,-1%,-5,?
COc1cccc(CNC(=O)C2CCCN(S(=O)(=O)c3ccc4c(c3)C(C)(C)C(=O)N4C)C2)c1 (centres undefined),-2,?,7%,0%,1,-12%
Cc1nnc(SCc2c(Cl)cccc2Cl)s1,60*,21%,78%,9%,32*,0%
COc1ccc(CCNC(=O)Cn2nc(C(=O)O)c3ccccc3c2=O)cc1OC,-24,28%,24%,-2%,-1,.
O=C(CSc1nc2ccccc2c(=O)n1-c1ccc(F)cc1)NC1CCS(=O)(=O)C1 (centres undefined),.,29%,3%,-1%,.,.
O=C(CSc1cc(Cl)ccc1Cl)NCCN1C(=O)CSC1=O,.,.,.,-8%,.,.
CCCCCCc1nnc(NC(=O)OCC)s1,-5,-3%,-14%,0%,-3,-76%
COCc1cc([C@@H]2C[C@H]3CN(c4ccccc4)C(=O)[C@]34CCCN24)ccc1OC,3,10µM*,?,1%,2,3%
Cc1ccc(C(=O)Nc2ccc3c(c2)nc(CCNC(=O)c2ccco2)n3C)cc1,44*,50%,1%,5%,32*,16%
C=CCC(CC)C(=O)NC(=O)N1CCCc2ccccc21 (centres undefined),30*,0%,-6%,2%,7,6%
Cc1ccc(Oc2nc(CN3CCOCC3)nc3sc4c(c23)CCC(C)C4)cc1 (centres undefined),22,?,?,-54%,-1,-15%
c1cc(CNC2C3CC4CC(C3)CC2C4)ccn1 (centres undefined),-8,19%,?,0%,-2,.
CN(CC(=O)Nc1ccc2c(c1)OCCO2)S(=O)(=O)c1ccc(Br)s1,3,.,13µM*,8%,25*,-18%
COc1ccc(OC)c(NC2=NC3(CCCCC3)N=C(N)N2)c1,-3,?,-17%,2%,-3,1%
O=C(COC(=O)c1ncc(Cl)c(Cl)c1Cl)NCCc1ccccc1,.,3%,18%,0%,.,.
CCCN(CCC)CCCNC(=O)c1ccc2c(c1)N(CC)C(=O)c1ccccc1S2=O (centres undefined),-5,?,.,0%,-6,0%
C/C(=N\NC(=O)c1cccnc1)c1c(O)cc(C)oc1=O,34*,22%,13%,-19%,21*,-13%
FC(F)(F)c1ccc2c(c1)NCC1CCCN21 (centres undefined),40,225%,108%,-1%,17*,16%
COC(=O)C1=C(C)NC(=O)/C1=C\c1cc(C)n(-c2cc(C)cc(C)c2)c1C,-6,.,i,-17%,-1,16%
O=C1NC(c2ccccc2Br)=N/C1=C\c1ccco1,125*,?,0%,-3%,48*,-5%
Cc1cccc(S(=O)(=O)Nc2cccc(-c3ccc(N4CCCCC4)nn3)c2)c1,73*,.,.,.,59*,.
